We go through 94 compounds from ChEMBL document CHEMBL3988442, “University of Dundee, Small-Polar-MMV Screening Library” (2021).

About 900 (1.7%) of roughly 53,000 compounds showed an effect of 50% or more. Only a selection was taken, and strong results are over-represented in it overall.

The subject of the experiment is Mycobacterium tuberculosis. The experiment in a line: Cornell - Phenotypic assay to identify agents that inhibit growth of Mycobacterium tuberculosis. The format is functional. Also noted: scale not given: direction of the effect not stated beside the values. The settings on record: 10 mM as filed; unlikely as a test dose.
As for `Cn1nc(CN2CCCC2)c2c1CN(c1cnccn1)CC2.O=C(O)C(F)(F)F.O=C(O)C(F)(F)F`, the “Percent Effect” value is listed as -1.06%. Turning to `COc1cccc(CC(C)NC(=O)NC(C)C)c1` (centres undefined), the “Percent Effect” value is on record as 44.88%.

Regarding `CCn1nc(C)cc1C(=O)NCc1cc(N(C)C)nc2ccccc12`, the “Percent Effect” value was 34.42%. As to `CC(NC(=O)N1CCN(c2ccc(Cl)cc2)CC1)C(=O)N1CCSCC1` (centres undefined), the “Percent Effect” value is 21.43%. Take `O=S(=O)(c1ccc(F)c(F)c1)n1cc(Cl)cn1`: the “Percent Effect” value came to -7.033%. Under `O=C(O)C(F)(F)F.O=C1COC2(CCN(Cc3cccs3)CC2)CN1c1cncnc1` stands 13.06%; under `O=C(Nc1nc2c(s1)CN(S(=O)(=O)C1CC1)CC2)c1ccc(Cl)s1`, 7.24%. As to `O=C(Cc1noc2ccccc12)N1CCCC1c1noc(C2CC2)n1` (centres undefined), the “Percent Effect” value amounted to 0.3643%.

As to `CCCn1c(C)c(CC(=O)NCC(C)O)c2c1CC(C)(C)CC2=O` (centres undefined), the “Percent Effect” value is given as 21.56%.

As to `Cn1cnnc1S(=O)(=O)C1CCN(S(=O)(=O)c2ccc(Cl)s2)CC1`, the “Percent Effect” value was 6.004%. Regarding `O=C(NCc1ccnc(OCC2CC2)c1)C1COc2ccccc2O1` (centres undefined), the “Percent Effect” value turned out to be 12.77%.

`CSc1nnc(N(CCC#N)CCC#N)s1`: the “Percent Effect” value is listed as 7.045%. The figure for `COc1cccc(OC2CN(C(=O)c3ccnc(OC)c3)C2)c1` is 17.3%.

Turning to `COc1c(C)cc(C(C(=O)O)N(C)Cc2ccn[nH]2)cc1C` (centres undefined), the “Percent Effect” value is 14.99%. The figure for `CN1N=C(C(=O)N2CCCCC2)S(=O)(=O)c2ccccc21` is -10.66%; for `Cc1cncc(C2CCN(Cc3cnc(C)nc3)CC2)n1` it is 56.88%; for `CN(C)C(=O)[C@@H]1CCO[C@@H]2CCN(CCc3ccccc3)C[C@@H]21.O=C(O)C(F)(F)F` it is 4.406%. Consider `CC(C)c1cc(N2CCC(CCC(=O)NC3CC3)CC2)n2nccc2n1`, for which the “Percent Effect” value is given as 19.75%.

Regarding `CCN(CC1CCCO1)C(=O)Nc1cc(OC)c(OC)cc1C` (centres undefined), the “Percent Effect” value is 69.91%. Regarding `CCCNC(=O)Cn1c(-n2nc(C)cc2C)nc(CCC)cc1=O`, the “Percent Effect” value came to 16.57%. Under `O=C(O)C(F)(F)F.c1cnc(N2C[C@@H]3COC[C@]3(COCC3CCCC3)C2)nc1` stands 53.05%; under `Cc1nn(CCCNC(=O)C2CCN(S(C)(=O)=O)CC2)cc1Br`, 34.63%. The figure for `COC(=O)c1sccc1S(=O)(=O)N1CCC(Oc2ncccc2Cl)CC1` is 63.53%; for `Cc1cc(N(C)C)nc(C2(C)CCCNC2)n1` (centres undefined) it is -30.33%; for `CC(C)COCCCNC(=O)c1cccnc1N1CCOCC1` it is 3.314%. Under `CN(CCN1CCOC1=O)CC(=O)Nc1cc(F)cc(F)c1` stands -4.563%; under `COc1cncc(-n2nc(C)c(CC(C)=O)c2C)c1`, 14.09%. Turning to `CC(C)CN1C[C@H](COCc2ccccc2)Oc2ncccc2C1=O`, the “Percent Effect” value was found to be -10.08%. Under `O=C(Nc1ccnc(OC2CCOC2)c1)c1ccccc1Cl` (centres undefined) stands 61.48%; under `CN(C)Cc1cnc(C2CN(C(=O)c3ccccc3Cl)CCO2)[nH]1` (centres undefined), -0.6177%; under `Cc1c(-c2cc(C(F)(F)F)nc(N3CCC(N)CC3)n2)cnn1C`, 2.397%.

For the compound `Br.Cc1ccccc1OC1CCN(CC(=O)Nc2cnn(C)c2C)CC1`, the “Percent Effect” value was 6.171%. Under `O=C(Cn1ncc2c(c1=O)CCCCC2)Nc1cccc2[nH]ccc12` stands 32.47%; under `CCN1CCCC(O)(c2nc(C)c(CCOc3ccccc3Cl)s2)CC1` (centres undefined), 12.65%.

In the case of `CC1CCN(c2ccc(C(=O)N3CCCC3c3ccc[nH]3)cn2)CC1` (centres undefined), the “Percent Effect” value is reported as 84.24%. As to `CC(C)N1CCCC1c1cc(CCO)[nH]n1` (centres undefined), the “Percent Effect” value is 11.54%. Consider `Cc1cc(C)n(CCCNC(=O)C(C)NC(=O)c2ccccc2Cl)n1` (centres undefined), for which the “Percent Effect” value is listed as -13.3%.

For the compound `CC(NC(=O)NCc1ccccc1F)(C(=O)O)c1ccco1` (centres undefined), the “Percent Effect” value is on record as -0.26%. The figure for `CC(=O)Nc1ccc(Oc2ccc3c(c2)OCO3)nc1` is 12.25%; for `CNC(=O)c1coc(-c2csc(C)n2)c1` it is 11.85%; for `CCC(=O)Nc1ccc(C(C)Nc2nc3c(cnn3C)c(=O)[nH]2)cc1` (centres undefined) it is 16.12%. Under `Cc1cnc(N2CCCn3c(nnc3CN(C)C(C)C)C2)nc1.O=C(O)C(F)(F)F` stands 8.261%; under `Cc1nonc1CNC(=O)C(C)Oc1cccc(F)c1` (centres undefined), 53.11%; under `C=Cn1ncc(CN2CCc3nc(-c4ccncc4)nc(O)c3C2)c1C`, 24.59%. For the compound `NC(=O)c1c(-c2ccc(Cl)cc2)csc1NC(=O)CCC(=O)O`, the “Percent Effect” value is listed as -1.119%.

For the compound `OC(CN1CCC(c2ccn[nH]2)CC1)c1ccccc1F` (centres undefined), the “Percent Effect” value worked out at 11.88%. With `Cc1cnc(NS(=O)(=O)c2cccc(C#N)c2)s1`, the “Percent Effect” value came to -17.84%.

`Cc1nn(C)c2nc(N(Cc3cnn(C)c3)C3CCCCC3)sc12`: the “Percent Effect” value turned out to be 56.52%. As to `Cc1[nH]/c(=N/C(=O)Cn2nc(N3CCOCC3)ccc2=O)sc1C`, the “Percent Effect” value was determined as -3.782%. With `CN(Cc1c(F)cccc1Cl)C(=O)Cn1cnc(C#N)n1`, the “Percent Effect” value was 14.48%. Turning to `CCc1ccc(CN(C(=O)CCn2cc(S(N)(=O)=O)cn2)C2CC2)cc1`, the “Percent Effect” value stood at -10.53%.

Consider `Cc1cccnc1CN(C)C(C(=O)O)c1ccc(-c2ccn[nH]2)cc1` (centres undefined), for which the “Percent Effect” value is reported as 83.57%. The figure for `CC(C)NC(=O)[C@H](C)NC(=O)N1CCN(c2ccc(Cl)cc2)CC1` is -2.997%; for `Cc1noc(C)c1-c1cc(CCC2CN(C(=O)C(C)C)CCO2)ncn1` (centres undefined) it is 37.61%.

For the compound `CN1CCc2nnc(C3CCCN3S(=O)(=O)c3ccc(F)cc3)n2CC1` (centres undefined), the “Percent Effect” value was determined as 59.34%. Under `CN(Cc1ccsc1)C(=O)Cn1c(CS(C)(=O)=O)nc2ccccc21` stands 17.82%; under `O=S(=O)(c1ccccc1)N1CCC2(CCCN2Cc2cccc(F)c2)C1` (centres undefined), 5.302%.

With `CC(C)c1cc(C2CCCN2C(=O)c2cn3ccsc3n2)no1` (centres undefined), the “Percent Effect” value was 31.59%. Under `CS(=O)(=O)N1CCCC(C(=O)Nc2cnn(Cc3ccc(Cl)cc3)c2)C1` (centres undefined) stands 6.456%. The figure for `O=C1CC(N2CCN(c3ccc(O)cc3)CC2)C(=O)N1Cc1cccs1` (centres undefined) is 104.3%; for `CC(C)c1nc(-c2cc(C(=O)NCCCO)c3ccccn23)cs1` it is 21.42%; for `Cc1cc(C)n2ncc(CN3C[C@@H](O)[C@H](Oc4ccccc4)C3)c2n1` it is 0.3545%. The figure for `CCCN1CCc2nc(N3CCOCC3)nc(NC(C)C)c2C1` is 29.26%; for `CCOc1ncccc1CNCc1c(C(C)C)nn(C)c1N(C)C` it is -29.31%. Take `O=C(CN(Cc1cccs1)c1ccc(F)cc1)NC1CCOCC1`: the “Percent Effect” value is recorded as 47.86%. The figure for `CCN(CC)C(=O)c1ccc(NC(=O)CNc2ccc(Br)cc2F)cc1` is -14.15%; for `COc1ccc2c(c1)OCC(Cc1cc(C(=O)N3CCCC3)ccn1)C2` (centres undefined) it is 3.952%; for `Cc1nnsc1C(=O)NCc1nn(C2CCCC2)c2c1CCCC2` it is 22.48%. For the compound `CC[C@H]1N(C)CCC[C@]12CCC(=O)N2Cc1ccncc1.O=C(O)C(F)(F)F.O=C(O)C(F)(F)F`, the “Percent Effect” value is 4.525%.

On to `O=C1CCC(c2nc(C3CCN(C(=O)Cc4cccs4)CC3)no2)N1` (centres undefined), for which the “Percent Effect” value is 57.39%.

As for `Cc1nc(N)cc(C2(C)CCCNC2)n1` (centres undefined), the “Percent Effect” value is given as 52.22%.

As to `Cc1ccc(-c2nnc(CN3CCn4c(nnc4C4CC4)C3)o2)cc1`, the “Percent Effect” value is reported as 2.899%. Consider `CC(C)C(=O)N1CCC(c2nc3ccccn3c2NC(C)(C)C)CC1`, for which the “Percent Effect” value turned out to be 44.44%. Under `c1ccc(-c2nc(CCNCc3ccncc3)co2)cc1` stands -12.86%; under `COc1ccc(C(NCc2ccc(C#N)cc2)C2CC2)cc1.Cl` (centres undefined), -15.68%; under `CCc1cc(N(C)Cc2cc[nH]n2)n2nc(C)c(C)c2n1`, 4.829%. As for `CN(C)c1cc2c(nn1)CCN(C(=O)C1Cc3ccccc3S1)C2` (centres undefined), the “Percent Effect” value is given as 54.31%. In the case of `CCc1ccc(S(=O)(=O)Nc2cc(OC)c(OC)cc2C(=O)O)s1`, the “Percent Effect” value is 16.65%. As to `CCC1C(=O)NCCN1c1nccc(C)n1` (centres undefined), the “Percent Effect” value is listed as -0.2663%. Regarding `COCCN1CC2(CCN(C(=O)c3ccno3)CC2)c2ccccc21.O=C(O)C(F)(F)F`, the “Percent Effect” value is listed as -25.4%. Under `O=C(CN(Cc1ccccc1)CC1CCOCC1)NC(=O)NC1CC1` stands 16.06%. Under `CNC(=O)c1cccc(C2CNCCN2C(=O)C2CCNCC2)c1` (centres undefined) stands 0.2477%.

For `CCCc1nc(NCCc2ccccc2)c2c(n1)c(C)nn2CC`, the “Percent Effect” value was determined as 98.38%. The figure for `O=C(COc1coc(CN2CCOCC2)cc1=O)c1ccc(Cl)cc1` is 4.659%; for `CC(C)(C)n1ncc2c(=O)[nH]c(N3CCN(CCO)CC3)nc21` it is 21.4%; for `O=S(=O)(c1ccc(F)cc1F)N1CCCCC1c1nnc2n1CCCC2` (centres undefined) it is 10.12%. In the case of `Cc1ccccc1CCCN1CCS(=O)(=O)CC1C` (centres undefined), the “Percent Effect” value stood at 46.6%. The figure for `CC(C)c1nc(-c2cc(C(=O)N3CCN(C)CC3)c3ccccn23)cs1.O=C(O)C(F)(F)F` is -33.65%; for `O=C(Nc1ccccn1)NC(CCCO)c1ccccc1` (centres undefined) it is -24.69%; for `COC(=O)C(C)NC(=O)CSCc1nc(O)c2cc(C(C)C)sc2n1` (centres undefined) it is 10.11%. For `CCCn1cc(C(=O)N2CCCC(Cc3nccs3)C2)cn1` (centres undefined), the “Percent Effect” value amounted to -22.26%.

On to `O=C(c1cc(-c2ccn(CC3CC3)n2)n2ccccc12)N1CCOCC1`, for which the “Percent Effect” value is reported as 96.99%. For the compound `CN(Cc1nnc(C2CC2)n1C)C1CCN(Cc2ccon2)C1` (centres undefined), the “Percent Effect” value is listed as -5.558%. Consider `Cc1cc(N2CCSCC2)ccc1NC(=O)N(CCO)C1CC1`, for which the “Percent Effect” value is listed as 109.4%.
